# From the OligoGym collection
# Target: CYP20A1
# Assay: pooled miR-30 sensor sort-seq; sequence = guide strand
# Conditions: shRNA
# Also: reference of the scale not given here.
row,Sequence,sensor-assay potency score (higher = more potent)
1,TTTGCAGTTATTATGCAACTGG,-0.736
2,TTTTGAACTTCTTCAGAGGTGG,0.0133
3,TATCATACTGTCTTCTAGGATC,-0.814
4,TCCTTCAATATCTTGAAGCTGG,-0.788
5,TTATCTAATAATTCTTCTGAAA,-1.37
6,ATACTTTGTTTCAATAACCTGT,-0.318
7,TAAATCGGTCAATTTTTCCTTC,0.481
8,TTCTTCTGAAAGCTTTAGGAGG,-0.987
9,TACACTAAGAAGTACTGTGGTC,-0.206
10,TTCATCATCAAACCGATCTGGA,-0.00182
11,ATGCTGACAATATCTGAGCTGC,-0.739
12,TTTATCTAATAATTCTTCTGAA,-0.378

# Target: CYP2E1
# Assay: as above
# Conditions: shRNA
row,Sequence,sensor-assay potency score (higher = more potent)
1,TGTCATACAAAACAGAGTCCAG,-0.481
2,TTGTAGTCAAAATGCTTGCGGA,-0.87
3,TAAACAAATACATCAGCCTTAG,-0.917
4,TTTTTTATGACTTTTCTGTGGC,0.343
5,TAGAAACTTCTCATCATTGTAG,1.11
6,AAGTAGTGTAGAAAGCTGGGAA,0.682
